# Laboratory results published in PubChem BioAssay (EPA / NIEHS).
# Several values for one entry are separate records, joined by “and”; a condition that tells them apart may be missing. Equal values may be shown once. Results filed as inconclusive are left out. Activity calls are given as the source filed them. The calls were made as follows: active = hit-call score of the fitted dose curve at least 0.9, where 1 is the maximum; inconclusive = response in the unintended direction; inactive = score below 0.9.
# Test: TOX21_p53_BLA_p4_viability: Viability Assessment in the Tox21 HCT-116 p53 Agonism Beta-lactamase Assay, Phase 4 (AID 2283597);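 also: hits lower the luminescence signal meaning cytotoxicity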
# Summary of the method: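 Readout: ATP luminescence (CellTiter-Glo), measured 30 min after reagent addition at RT. The reagent followed a 2 h CCF4-AM incubation, and the cells had been exposed to compound for 16 h at 37C.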
SMILES,outcome,AC50
CCC(C)c1cc([N+](=O)[O-])cc([N+](=O)[O-])c1O (stereo not drawn),inactive,–
COS(=O)(=O)OC,inactive,–
Nc1ccc(-c2ccc(N)cc2)cc1,inactive,–
Cc1cccc([N+](=O)[O-])c1,inactive,–
O=C(O)C(F)(F)C(F)(F)C(F)(F)C(F)(F)C(F)(F)C(F)(F)C(F)(F)C(F)(F)F,–,46.1 µM (active)
CCCCCCCCCC[N+](C)(C)CCCCCCCCCC,–,23.4 µM (active) and 21.1 µM (active)
CC(C)(c1ccccc1)c1ccc(O)cc1,–,71 µM (active) and 65.8 µM (active)
ClC1=C(Cl)[C@]2(Cl)[C@@H]3[C@H]4C[C@H]([C@@H]5O[C@H]45)[C@@H]3[C@@]1(Cl)C2(Cl)Cl,inactive,–
Clc1ccc(Cl)cc1,inactive,–
Oc1c(Cl)c(Cl)c(Cl)c(Cl)c1Cl,inactive,–
C[C@]12CCC(=O)C=C1CC[C@@H]1[C@@H]2CC[C@@]2(C)[C@H]1CC[C@]2(C)O,inactive,–
O=C(NC(=O)c1c(F)cccc1F)Nc1cc(Cl)c(OC(F)(F)C(F)F)c(Cl)c1,inactive,–
Clc1ccc(C(c2ccccc2Cl)C(Cl)(Cl)Cl)cc1 (stereo not drawn),–,30.2 µM (active) and 62.2 µM (active)
